The campaign covered roughly 96,000 compounds. About 20,000 (21%) were called active. A selection follows. Unmarked numbers belong to inactive results.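 The calls were made as follows: active = CYP2C19 inhibition above a set limit at 5 µM in the primary screen (cut at about 50% in these data); inactive = the rest.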

For the test, the target named is Cytochrome P450 2C19 (Homo sapiens) (UniProt P33261). The test is described as follows: blockers of cytochrome P450 2C19 activity – biochemical, luminescence, ADME assay, primary screen (AID 778).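 Also: plate controls were negative control wells for no effect and 2.5 mM tranylcypromine positive control for full effect.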 Particulars: CYP2C19 Supersomes, luciferin-H EGE luminescence, 30 min; at 5 µM; active compounds read high.
Sequence of Cytochrome P450 2C19 (Homo sapiens) (P33261 whole entry, looked up): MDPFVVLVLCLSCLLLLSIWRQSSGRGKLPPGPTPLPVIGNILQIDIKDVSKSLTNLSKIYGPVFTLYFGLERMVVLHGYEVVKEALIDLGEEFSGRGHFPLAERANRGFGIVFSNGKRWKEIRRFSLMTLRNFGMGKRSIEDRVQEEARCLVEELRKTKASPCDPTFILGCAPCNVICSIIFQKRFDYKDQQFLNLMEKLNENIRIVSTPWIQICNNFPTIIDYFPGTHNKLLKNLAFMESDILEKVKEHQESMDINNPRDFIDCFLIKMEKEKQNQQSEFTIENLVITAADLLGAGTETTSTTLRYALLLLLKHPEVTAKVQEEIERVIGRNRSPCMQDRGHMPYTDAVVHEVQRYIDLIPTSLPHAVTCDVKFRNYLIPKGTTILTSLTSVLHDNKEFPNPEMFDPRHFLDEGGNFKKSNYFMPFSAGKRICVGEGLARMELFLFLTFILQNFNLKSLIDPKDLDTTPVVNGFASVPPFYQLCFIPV
The inhibition is the change of the read-out against control, counted positive when it falls. `Cc1ccc(NC(=O)CCNS(=O)(=O)c2ccc3c(c2)oc(=O)n3C)cc1C`: the inhibition is 8%.
The same measure for `O=C(CN1CCSCC1)N/N=C/c1ccc(F)cc1F`: 3.1%.
Consider `Cc1ccc(C(=O)Nc2ccccc2C(=O)NC2CCCCC2)cc1S(=O)(=O)N1CCOCC1`, for which the inhibition was 21.5%.
The same measure for `CCS(=O)(=O)Nc1ccc(C2=NN(S(=O)(=O)c3ccc(F)cc3)C(c3ccco3)C2)cc1` (stereo unspecified): 82.8% (active).
The result for `Cc1noc(/C=C/c2ccco2)c1S(=O)(=O)N1CCC(C(=O)N2CCc3ccccc32)CC1` reads 24.1%; that for `COc1ccc(C2CC(=O)n3c(nc4ccccc43)S2)cc1OC` (stereo unspecified), 11.9%; that for `O=C(Nc1ccc2ccccc2c1)Nc1ccc2snnc2c1`, 5.2%.
The same measure for `CCOC(=O)Nc1ccc(NC(=O)OCC)cc1`: -15.6%.
Take `COc1ccc(C2C(C(=O)Nc3ccccc3OC)=C(C)Nc3nnnn32)c(OC)c1` (stereo unspecified): the inhibition is 32.5%.
As to `O=C(Nc1nc2ccc(S(=O)(=O)N3CCCC3)cc2s1)C1CCCO1` (stereo unspecified), the inhibition was -2.2%.
The same measure for `COC(=O)c1ccc(/C=N\n2c(C)nnc2C)cc1`: 8.4%; for `CC(C)COC(=O)C1C2C=CC3(CN(C(C)c4ccc(Br)cc4)C(=O)C13)O2` (stereo unspecified): 31%; for `O=C(Cn1nnc(-c2ccccc2)n1)NCc1ccc2c(c1)OCO2`: 25.4%.
The result for `CSc1nnc2c(n1)OC(c1cn(C)c3ccccc13)N(C(C)=O)c1ccccc1-2` (stereo unspecified) reads 0.8%; that for `Cc1cc(C)c(S(=O)(=O)NCCCN2CCOCC2)cc1Br`, 53.9% (active).
The result for `CCc1nnc(NS(=O)(=O)c2ccc(N=Cc3c(C)[nH]n(-c4ccc(C)cc4)c3=O)cc2)s1` reads -2.3%.
In the case of `Clc1ccc(Cl)c(Oc2ccc(Oc3nc(Cl)ccc3Cl)cc2)n1`, the inhibition is -4.8%.
The result for `CCC(=O)Nc1cccc(NC(=O)c2cccnc2)c1` reads 6.1%.
`CC1CN(c2cc(=O)n(Cc3ccc(F)cc3)c(=O)[nH]2)CC(C)O1` (stereo unspecified): the inhibition is -11%.
The same measure for `NC(=NC(=O)c1ccccc1)N1CCOCC1`: 12%; for `C=CCn1c(SCC(=O)c2ccc(Br)cc2)nnc1C(C)NC(=O)Cc1ccc(OC)cc1` (stereo unspecified): 11.6%; for `O=C(C1=C(O)C(=O)N(c2ncccn2)C1c1cccs1)c1ccco1` (stereo unspecified): 1.3%.
Consider `CCN(CC)CCNC(=O)CCCCCn1c(=O)[nH]c2cc(C(=O)OC)ccc2c1=O`, for which the inhibition is 0%.
On to `Clc1cccc(N=C2NN=C(c3ccc4c(c3)OCCO4)CS2)c1`, for which the inhibition was 24.7%.
Turning to `N#CC1=C(SCc2ccccc2)NC(=O)C(C#N)C12CCCC2` (stereo unspecified), the inhibition was 63.9% (active).
For `COc1cc(/C=N\NC(=O)C2C(=O)NCC2c2ccccc2)cc(OC)c1O` (stereo unspecified), the inhibition is -8.6%.
As to `CC1(C)CC(O)C(CCC(O)c2ccccc2)C(C)(C)N1` (stereo unspecified), the inhibition is -6.9%.
On to `CC(Oc1ccc(Cl)cc1)C(=O)OCC(=O)Nc1ncc(Cl)cc1Cl` (stereo unspecified), for which the inhibition is 24.2%.
The result for `COc1ccc(OC)c(C(c2nnnn2C(C)(C)C)N2CCc3ccccc3C2)c1` (stereo unspecified) reads 94.8% (active); that for `NC(=O)c1ccccc1NC(=O)c1ccccc1F`, -8.5%.
The same measure for `Cc1nnc(NC(=O)CSc2nccn2-c2cccc(C)c2C)s1`: 13.4%.
The result for `CC(C)C(=O)Nc1cccc(C(=O)Nc2ccc3c(c2)OCO3)c1` reads 30.7%.
Regarding `O=C(Nc1ncccn1)c1cccs1`, the inhibition was -3.9%.
The same measure for `COc1ccccc1NC(=O)CC(NCCN(C)C)C(=O)O` (stereo unspecified): -1.5%.
The same measure for `c1ccc(COc2ccccc2CNCc2cccnc2)cc1`: 59.4% (active); for `CC(=O)NS(=O)(=O)c1ccc(NC(=O)/C=C/c2ccccc2Cl)cc1`: 4%.
The result for `O=c1[nH]c2ccccc2n2c(-c3ccccc3)nnc12` reads 32.6%; that for `Cn1c(=O)n(CCc2ccccc2)c(=O)c2c1nc1n2CCCN1c1ccccc1`, 14.9%; that for `CCSc1ccccc1C(=O)NCc1ccc(OC)cc1`, 96.2% (active).
`CCOc1c(OC)cc(C2C(C#N)=C(N)Oc3n[nH]c(-c4ccncc4)c32)cc1OC` (stereo unspecified): the inhibition was -7%.
The same measure for `COc1ccccc1CNC(=O)Cn1cc2c(n1)CCCC2`: 20.5%.
The same measure for `CCCCC(=O)N(c1ccc(OC)cc1)C1C=CS(=O)(=O)C1` (stereo unspecified): 19.8%.
The same measure for `CCC1(CC)Cc2ccccc2-c2nc3ccccc3c(=O)n21`: 13.4%; for `Cn1c(=O)[nH]c(=O)c2c1nc(N(CCO)Cc1ccccc1)n2Cc1ccccc1Cl`: 9.3%; for `CC1(C)Cc2cccc(OCC(=O)Nc3nccs3)c2O1`: 60.6% (active).
As for `O=C(NCCOc1ccccc1)c1ccccc1`, the inhibition was 60.7% (active).
The same measure for `COc1ccc(CC(=O)Nc2nc3n(n2)C(c2ccccc2)CC(=O)N3)cc1OC` (stereo unspecified): -4.1%; for `Cc1ccccc1NC(=O)C(C)c1ccc(-c2ccccc2)c(F)c1` (stereo unspecified): 7.1%.
The same measure for `CC(C)C(NC(=O)c1ccc(Cl)cc1)C(=O)O` (stereo unspecified): -19.4%; for `Cc1cccc(C)c1NC(=O)N1CC=C(n2c(=O)[nH]c3ccccc32)CC1`: -0.4%.
The result for `CSc1ccc(S(=O)(=O)NC2CCCCC2)cc1` reads 88.8% (active); that for `O=C(NC1CCCCC1)n1c(=O)oc2cc(S(=O)(=O)N3CCCCC3)ccc21`, 6.9%.
In the case of `O=C(NCCSc1ccccc1)c1ccco1`, the inhibition was 21.8%.
The result for `Cc1ccc(NC(=O)c2cc(-c3ccc(C)o3)nc3ccccc23)nc1` reads -3.9%.
In the case of `C=CCSc1nc(Cc2ccc(Cl)cc2)nc2ccccc12`, the inhibition is 0%.
The same measure for `COC(=O)c1ccc(NC(=O)c2ccccc2NS(=O)(=O)c2ccccc2)cc1`: 41.7%; for `O=C1CC(NNc2ccccc2)C(=O)N1c1cccc(Cl)c1` (stereo unspecified): 18.7%; for `CCc1cccc(C)c1NC(=O)CSc1nnc(-c2ccco2)n1N`: 76% (active).
Consider `CCCCOc1ccc(Cl)cc1CSc1nncn1N`, for which the inhibition is 86.7% (active).
The same measure for `CCN(CC)c1ccc(C(=O)OCC(=O)c2ccco2)cc1`: 8.1%; for `CCOC(=O)Nc1ccc(S(=O)(=O)N(C)C(C)C)cc1`: 19.6%; for `CSCCC(NS(=O)(=O)c1ccc2c(c1)oc(=O)n2C)C(=O)NC1CCCc2ccccc21` (stereo unspecified): 7.6%.
The result for `CCOc1ccc2cc(C#N)c(SCC(=O)OC)nc2c1` reads 4.1%; that for `CCOc1ccccc1N(CC(=O)NC1CCCCC1)C(=O)CCCC(=O)Nc1ccccn1`, 68.9% (active); that for `CC(NC(=O)c1ccco1)C(=O)Nc1nc(-c2ccccn2)cs1` (stereo unspecified), 6%.
The same measure for `CCOc1ccccc1Nc1nnc(SCC(=O)Nc2cc(C)on2)s1`: 9.6%.
With `O=C(CCSCCc1ccccn1)Nc1nccs1`, the inhibition is 82.6% (active).
As to `C=CCn1c(N)cc(=O)nc1SCC(=O)Nc1cccc2ccccc12`, the inhibition is 1%.
The same measure for `CCN(CC(=O)Nc1ccccc1OC)C(=O)Cn1cnc2ccccc2c1=O`: 1.7%.
Consider `O=C(/C=C/c1ccco1)Nc1ccc(Oc2ccccc2)cc1`, for which the inhibition was 8.4%.
The result for `COc1ccc(C2SCCN2S(=O)(=O)c2ccccc2)cc1OC` (stereo unspecified) reads 48.2%; that for `CCOC(=O)CSc1ncc(-c2cccc(Cl)c2)cn1`, 11.1%.
For `Cc1nnc(SCC(=O)NCCOc2ccc(Cl)cc2)n1-c1ccccc1`, the inhibition is 95.6% (active).
The result for `CCC(=O)OCc1c(C(F)(F)F)nn(C)c1Oc1cccc(C(F)(F)F)c1` reads 57.7% (active); that for `CCOC(=O)c1nc(N)sc1C(=O)OCC`, -0.6%.
The same measure for `COc1cccc(OC)c1C(=O)Nc1nnc(C(C)C)s1`: -6.4%; for `COc1ccccc1NC(=O)C1=C(C)Nc2ncnn2C1c1ccc(C)o1` (stereo unspecified): 8.6%.
In the case of `CC1CCCN(C(C(=O)Nc2ccc(C(C)C)cc2)c2ccc3c(c2)OCO3)C1` (stereo unspecified), the inhibition was 17.7%.
Turning to `O=C(Cn1cncn1)N/N=C/c1c2ccccc2cc2ccccc12`, the inhibition is 80% (active).
The result for `COc1ccc(-c2nc(SCC(=O)N3CCOCC3)n[nH]2)cc1` reads 1%; that for `CNC(=O)c1c(NC(NC(=O)c2ccco2)C(=O)c2ccc(Cl)cc2)sc2c1CCCC2` (stereo unspecified), 21.4%.
The result for `C=CCn1c(SCC(=O)Nc2nc3ccccc3s2)nnc1-c1ccccc1O` reads 54.6% (active); that for `Cc1ccc(C)c2[nH]c(=O)c(CCNC(=O)CC(C)C)cc12`, 29.7%.
The same measure for `CC(=O)Nc1ccc(S(=O)(=O)N2CCC(N(C)CCC(C)C)CC2)cc1`: 2.5%.
Regarding `CS(=O)(=O)N(CC(=O)N1CCN(Cc2ccc3c(c2)OCO3)CC1)c1ccc2c(c1)OCO2`, the inhibition was -4.8%.
The result for `CCC1=C/C(=C\c2ccc3c(c2)OCO3)C(=O)S1` reads 43.8%.
As to `CCOc1ccc(C(=O)Nc2cc(OC)ccc2OC)cc1`, the inhibition was 77% (active).
The same measure for `Cc1ccc(N(NC(=O)C(C)(C)O)C(=O)c2ccccc2)cc1C`: 14.9%.
The same measure for `COc1ccc(C)cc1NC(=O)CCC(=O)Nc1nnc(C(F)(F)F)s1`: -1.8%; for `COCc1[nH]nc2c1C(C1C=CCCC1)C(C#N)=C(N)O2` (stereo unspecified): 17.2%; for `CC1CC(C)CN(C/C=C/c2ccccc2[N+](=O)[O-])C1` (stereo unspecified): 29.7%.
The same measure for `COc1ccc(C2=Nc3cc(C)ccc3OC2)cc1`: 13%.
Take `COc1cccc(NC(=O)C(C)Oc2ccccc2)c1` (stereo unspecified): the inhibition was 79.9% (active).
`COc1ccc2c(c1)cc1n2CCN=C1NN`: the inhibition is 92.9% (active).
The result for `CCCN1C(=O)C(NS(=O)(=O)c2ccc(N)cc2)(C(F)(F)F)C(C(=O)OC)=C1C` (stereo unspecified) reads 6.9%; that for `Cc1ccc(S(=O)(=O)NCC(=O)N2CCN(c3ccccn3)CC2)cc1`, -1.8%.
